The campaign covered roughly 340,000 compounds. About 2,100 (0.62%) were called active.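 Rule for the calls: active = first-screen hits whose inhibition reached a set limit at any dose in the follow-up dose series; inconclusive = inhibition above the set first-screen limit but never retested; inactive = the rest.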 Only a sample is shown. Measured potencies and affinities stand elsewhere.
target: Rac GTPase-activating protein 1 (Homo sapiens) (UniProt Q9H0H5); test: MgcRacGAP GTPase-activating activity inhibitors, confirmation, biochemical, ADP Hunter fluorescence, primary and confirmatory (AID 624330); conditions: MgcRacGAP-stimulated Rac1 GTP hydrolysis, at 30 µM, hits give high values, GST-tagged Rac1 F28L mutant substrate;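 note: fluorescence reports GDP produced by GAP-driven GTP hydrolysis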
Sequence (Q9H0H5 whole entry, looked up): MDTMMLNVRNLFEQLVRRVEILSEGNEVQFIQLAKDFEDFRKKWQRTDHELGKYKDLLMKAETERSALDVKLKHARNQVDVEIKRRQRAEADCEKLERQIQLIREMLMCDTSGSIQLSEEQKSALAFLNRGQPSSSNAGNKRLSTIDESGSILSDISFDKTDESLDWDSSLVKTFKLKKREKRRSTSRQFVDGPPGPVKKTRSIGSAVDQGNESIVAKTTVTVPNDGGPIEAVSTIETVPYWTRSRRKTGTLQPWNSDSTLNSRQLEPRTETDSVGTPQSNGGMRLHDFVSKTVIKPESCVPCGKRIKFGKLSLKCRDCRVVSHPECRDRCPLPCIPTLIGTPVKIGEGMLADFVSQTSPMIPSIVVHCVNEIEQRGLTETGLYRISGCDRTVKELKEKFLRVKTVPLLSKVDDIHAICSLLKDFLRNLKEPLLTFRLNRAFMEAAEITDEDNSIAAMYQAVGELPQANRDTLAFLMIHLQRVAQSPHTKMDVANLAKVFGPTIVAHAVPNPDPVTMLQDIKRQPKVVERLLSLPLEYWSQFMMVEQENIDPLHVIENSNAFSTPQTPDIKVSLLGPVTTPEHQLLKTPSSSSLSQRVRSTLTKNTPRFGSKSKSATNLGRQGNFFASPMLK

inhibition, inactive:
CC1CCc2sc(C(=O)NCCCn3ccnc3)cc2C1 (stereo unspecified) 5.91%
O=C(c1cc2c(=O)n3ccccc3nc2s1)N1CCN(Cc2ccccc2)CC1 4.57%
Cc1c(-n2c(=S)[nH]c3ccccc3c2=O)c(=O)n(-c2ccccc2)n1C 4.22%
Cc1c(C(c2ccc(N(C)C)cc2)c2c(C)n(C)n(-c3ccccc3)c2=O)c(=O)n(-c2ccccc2)n1C -5.89%
CCC(C)C1=CC(=Nc2c(C)n(C)n(-c3ccccc3)c2=O)C=C(C(C)CC)C1=O (stereo unspecified) 9.72%
Cc1c(N(C)C)c(=O)n(-c2ccccc2)n1C 3.4%
Cc1c(N=Cc2nc3ccccc3[nH]2)c(=O)n(-c2ccccc2)n1C 17.9%
CC1=CC(=Nc2c(C)n(C)n(-c3ccccc3)c2=O)C=C(C)C1=O -4.18%
O=NNc1nc2ccccc2n1Cc1ccccc1 7.61%
CCOC(=O)C(NC(=O)Nc1ccc(F)cc1F)(Oc1ccc(F)cc1)C(F)(F)F (stereo unspecified) 7.05%
Cc1cc(NS(C)(=O)=O)c(=O)n(Cc2c(F)cccc2Cl)c1 -0.27%
C=CCSc1nc2sc(C)c(C)c2c(=O)n1N 2.09%
CCc1cc(Cn2nc(-c3ccccc3)cc2C(=O)NCC2CC2)on1 12%
COc1cc2c(cc1OC)C(c1cccs1)N(C(=O)c1cccc(S(=O)(=O)N(C)C)c1)CC2 (stereo unspecified) 5.21%
CCOc1ccc(S(=O)(=O)N2CCN(C(=O)CCOc3ccccc3C)CC2)cc1 3.82%
CCOc1ccc(NC(=O)COc2cccc3c2CCN(Cc2cccnc2)C3=O)cc1 0.41%
O=C1CC2(CCN(C(=O)c3cccc(Br)c3)CC2)Oc2ccccc21 3.6%
COc1ccc(C(=O)Nc2nc3cc(OC)c(OC)cc3c(=O)[nH]2)cc1 14.9%
COc1cc2nc(Nc3ccc(F)cc3)nc(N)c2cc1OC 6.17%
COc1cc2[nH]c(=S)nc(NCCC(C)C)c2cc1OC 20.9%
COc1ccc(CCNc2nc(=S)[nH]c3cc(OC)c(OC)cc23)cc1OC 39.9%
CSc1nc2c([nH]1)c(=S)n(C)c(=O)n2C 8.34%
COC(=O)C(CC(C)C)NC(=O)CNC(=O)c1ccccc1C (stereo unspecified) 7.16%
COc1ccccc1N1CCN(C(=O)c2cccc(N3C(=O)C4C5C=CC(C5)C4C3=O)c2)CC1 (stereo unspecified) 9.14%
COc1ccc(C2C(=O)NN=C2C)cc1 (stereo unspecified) 22.1%
CC1=NNC(=O)C1Oc1ccccc1 (stereo unspecified) 10.8%

— PubChem BioAssay AID624330 (Southern Research Specialized Biocontainment Screening …, 2012)
